This is an account of results in PubChem BioAssay.

Active and inactive are the calls of the source. Unless noted, no rule for the calls is given here.

For experiment [1], the system named is Wnt5a (protein binding on small-molecule microarray). The experiment in a line: Wnt5a binders on small-molecule microarray, primary screen, biophysical, 635/667 nm fluorescence (AID 1142).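 Also: fluorescence read at 667 nm with signal to noise per printed feature.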 The following applies: 635 nm fluorescence, higher = more signal.
Experiment [2] can be described thus: cell viability in Huh7 cells, primary screen, cytotoxicity control for HCV replication inhibitor project, CellTiter-Glo luminescence, basal, 48 h (AID 1143).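 Also: Huh7 hepatoma cells carrying a hepatitis C replication reporter with no stimulus; test concentration not given here.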 The note with it: Huh7 HCV replicon, higher = more signal, called active from +8 up or from −8 down. Background: Cellular ATP, detected with luciferase, serves as a proxy for viable cell number.
Experiment [3] is described as follows: P. aeruginosa biofilm formation inhibitors, primary screen, PAO1 strain, BacTiter-Glo luminescence, LB-PBS (AID 1144). The following applies: 12 h, higher = more signal.
Experiment [4] is described as follows: CREB reporter modulators without forskolin, primary screen, cell-based, PC12, CRE-LacZ reporter, unstimulated (AID 1145). The following applies: no forskolin, luminescence, 4.5 h, higher = more signal, called active from +8 up or from −8 down.
Experiment [5] can be described thus: CREB reporter modulators under forskolin, primary screen, cell-based, PC12, CRE-LacZ reporter, forskolin-stimulated (AID 1146).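 Also: PC12 cells with 6xCRE LacZ reporter stimulated by forskolin 10 µM; beta-galactosidase reporter signal reflecting CREB driven transcription.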 The note with it: luminescence, 4.5 h, higher = more signal, called active from +8 up or from −8 down.
In experiment [6] the target is Streptavidin (Streptomyces avidinii) (UniProt P22629). The experiment in a line: streptavidin binders on small-molecule microarray, primary screen, artefact control for SMM compound annotation, biophysical, 635/667 nm fluorescence (AID 1147).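 Also: signal reflects streptavidin binding to arrayed compounds as a control protein.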 The following applies: streptavidin binding, higher = more signal.
Sequence of Streptavidin (Streptomyces avidinii) (P22629 whole entry, looked up): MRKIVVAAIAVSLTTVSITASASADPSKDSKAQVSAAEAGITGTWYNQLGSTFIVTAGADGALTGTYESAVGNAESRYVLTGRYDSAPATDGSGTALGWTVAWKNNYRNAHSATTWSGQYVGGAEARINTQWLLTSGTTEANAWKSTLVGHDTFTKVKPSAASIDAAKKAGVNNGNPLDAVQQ
Experiment [7] in a line: small-molecule binders of probe aInhba, primary screen, biochemical, small-molecule microarray, 635/667 nm fluorescence (AID 1148).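 Also: score merges 667nm spot fluorescence with signal-to-noise for antibody binding to printed compounds.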 The following applies: higher = more signal.
Experiment [8] addresses Torsin-1A (Homo sapiens) (UniProt O14656). The experiment in a line: torsin A binders from cell lysate, primary screen, small-molecule microarray, wild-type, 635/667 nm (AID 1149). The following applies: COS7 hTOR1A-WT lysate, 635 nm fluorescence, higher = more signal.
The target is the same in experiment [9]. Description: small-molecule binders of mutant TOR1A in lysate, primary screen, cell lysate, small-molecule microarray, COS7 lysate, 635/667 nm fluorescence (AID 1150).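 Also: score pools 667 nm emission and signal to noise measuring lysate protein binding.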 The note with it: COS7 hTOR1A mutant lysate, 635 nm fluorescence, higher = more signal.
For experiment [10], the system named is Sonic hedgehog protein (Shh). Description: small-molecule binders of Shh protein, primary screen, biochemical, small-molecule microarray, 635/667 nm fluorescence (AID 1151).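 Also: Shh protein binding to compounds spotted on small-molecule microarray slides; score combines spot fluorescence intensity with signal-to-noise across triplicate slides.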 The following applies: small-molecule microarray binding, 635 nm fluorescence; higher = more signal.
The nature of experiment [11]: E. coli DRC41 culture turbidity changes, primary screen, E. coli filamentation inducer project, strain DRC41, OD650, 48 h (AID 1152).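 Also: E. coli MC1000 strain DRC41 lacking acrAB efflux pump and sulA.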 The following applies: E. coli DRC41 (acrAB sulA), higher = more signal, called active from +8 up or from −8 down.
Experiment [12] in a line: small-molecule binders of probe aLefty1, primary screen, biochemical, small-molecule microarray, 635/667 nm fluorescence (AID 1153).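 Also: score merges spot fluorescence with signal-to-noise ratio from the scanned slide images.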 The note with it: higher = more signal.
Experiment [13] in a line: PSAC antagonists in infected red cells, primary screen, cell-based, P. falciparum Indochina, OD700, 1 h (AID 1154). The note with it: P. falciparum Indochina infected RBC osmotic lysis, higher = more signal, called active from +8 up or from −8 down.
The nature of experiment [14]: PSAC antagonists in infected red cells, primary screen, cell-based, P. falciparum Indochina, OD700, 2 h (AID 1155).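 Also: lysis reports solute entry through the parasite surface anion channel PSAC; channel blockers reduce lysis of infected cells.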 The following applies: P. falciparum Indochina infected erythrocytes, osmotic lysis OD700; higher = more signal, called active from +8 up or from −8 down.
Experiment [15] can be described thus: osmotic lysis modulators in infected erythrocytes, primary screen, PSAC antagonist project, cell-based, P. falciparum Indochina, OD700, 3 h (AID 1156). The following applies: higher = more signal, called active from +8 up or from −8 down.
Experiment [16] is described as follows: PSAC antagonists in infected red cells, primary screen, cell-based, P. falciparum Indochina, OD700, 18 h (AID 1157). The following applies: P. falciparum Indochina infected erythrocytes, osmotic lysis OD700, 18 h; higher = more signal, called active from +8 up or from −8 down.
A short description of experiment [17]: modulators of S6 phosphorylation in cells, primary screen, cell-based, A549, cytoblot, luminescence, serum-stimulated (AID 1158).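 Also: serum-stimulated A549 lung adenocarcinoma cells; signal is phosphorylated S6 detected by cytoblot immunostaining with HRP secondary.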 The note with it: A549 phospho-S6 cytoblot, 5 h, higher = more signal.
In experiment [18] the target is NADPH oxidase 2 (Homo sapiens) (UniProt P04839). The experiment in a line: NOX2-dependent H2O2 signal modulators, primary screen, NOX inhibitor project, cell-based, HEK293-NOX2, PMA-stimulated, Amplex Red fluorescence (AID 1159). Also: test concentration not given here. The note with it: 45 min, higher = more signal, called active from +8 up or from −8 down.
Sequence of NADPH oxidase 2 (Homo sapiens) (P04839 whole entry, looked up): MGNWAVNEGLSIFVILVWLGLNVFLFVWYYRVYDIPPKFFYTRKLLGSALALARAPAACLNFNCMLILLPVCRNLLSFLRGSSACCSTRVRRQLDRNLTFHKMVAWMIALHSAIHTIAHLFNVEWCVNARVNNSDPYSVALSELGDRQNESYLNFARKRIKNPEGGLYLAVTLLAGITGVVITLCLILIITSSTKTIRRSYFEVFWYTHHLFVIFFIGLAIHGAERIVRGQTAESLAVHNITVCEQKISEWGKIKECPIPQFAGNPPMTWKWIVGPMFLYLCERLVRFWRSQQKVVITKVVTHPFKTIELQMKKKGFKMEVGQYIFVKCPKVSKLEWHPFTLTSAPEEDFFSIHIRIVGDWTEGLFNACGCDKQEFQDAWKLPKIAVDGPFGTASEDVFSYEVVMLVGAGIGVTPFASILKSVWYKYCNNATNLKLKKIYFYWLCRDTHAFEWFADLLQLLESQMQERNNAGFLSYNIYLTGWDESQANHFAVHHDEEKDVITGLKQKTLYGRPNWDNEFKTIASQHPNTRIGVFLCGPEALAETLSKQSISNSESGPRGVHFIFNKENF
Experiment [19] concerns the target NADPH oxidase 4 (Homo sapiens) (UniProt Q9NPH5). Description: NOX4-dependent H2O2 signal modulators, primary screen, NOX inhibitor project, cell-based, HEK293-NOX4, tetracycline-induced, Amplex Red fluorescence (AID 1160). The note with it: 45 min, higher = more signal, called active from +8 up or from −8 down.
The target of experiment [20] is NADPH oxidase 5 (Homo sapiens) (UniProt Q96PH1). The experiment in a line: NOX5-dependent H2O2 signal modulators, primary screen, NOX inhibitor project, cell-based, HEK293-NOX5, Amplex Red fluorescence (AID 1161). The following applies: HEK293-NOX5, ionomycin, 45 min, higher = more signal.
Sequence of NADPH oxidase 5 (Homo sapiens) (Q96PH1 whole entry, looked up): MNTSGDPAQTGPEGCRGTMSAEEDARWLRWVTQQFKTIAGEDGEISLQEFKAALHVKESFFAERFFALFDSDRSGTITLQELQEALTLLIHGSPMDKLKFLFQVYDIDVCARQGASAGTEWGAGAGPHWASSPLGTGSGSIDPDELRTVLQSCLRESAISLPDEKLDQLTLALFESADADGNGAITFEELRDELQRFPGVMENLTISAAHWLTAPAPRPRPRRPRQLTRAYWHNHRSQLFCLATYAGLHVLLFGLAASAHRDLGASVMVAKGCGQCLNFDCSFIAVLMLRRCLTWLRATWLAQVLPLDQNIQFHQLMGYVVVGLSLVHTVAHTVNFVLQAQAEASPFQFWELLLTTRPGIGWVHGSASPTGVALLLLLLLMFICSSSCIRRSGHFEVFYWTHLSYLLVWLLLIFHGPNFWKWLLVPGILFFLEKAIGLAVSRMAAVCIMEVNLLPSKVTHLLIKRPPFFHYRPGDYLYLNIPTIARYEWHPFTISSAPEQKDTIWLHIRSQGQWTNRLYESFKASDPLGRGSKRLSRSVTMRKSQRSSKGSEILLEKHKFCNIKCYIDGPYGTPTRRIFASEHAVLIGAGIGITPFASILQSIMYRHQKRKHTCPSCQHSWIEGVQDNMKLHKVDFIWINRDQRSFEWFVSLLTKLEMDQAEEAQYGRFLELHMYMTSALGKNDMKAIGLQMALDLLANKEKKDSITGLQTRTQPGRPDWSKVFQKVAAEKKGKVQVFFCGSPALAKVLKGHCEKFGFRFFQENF

Sequence of NADPH oxidase 4 (Homo sapiens) (Q9NPH5 whole entry, looked up): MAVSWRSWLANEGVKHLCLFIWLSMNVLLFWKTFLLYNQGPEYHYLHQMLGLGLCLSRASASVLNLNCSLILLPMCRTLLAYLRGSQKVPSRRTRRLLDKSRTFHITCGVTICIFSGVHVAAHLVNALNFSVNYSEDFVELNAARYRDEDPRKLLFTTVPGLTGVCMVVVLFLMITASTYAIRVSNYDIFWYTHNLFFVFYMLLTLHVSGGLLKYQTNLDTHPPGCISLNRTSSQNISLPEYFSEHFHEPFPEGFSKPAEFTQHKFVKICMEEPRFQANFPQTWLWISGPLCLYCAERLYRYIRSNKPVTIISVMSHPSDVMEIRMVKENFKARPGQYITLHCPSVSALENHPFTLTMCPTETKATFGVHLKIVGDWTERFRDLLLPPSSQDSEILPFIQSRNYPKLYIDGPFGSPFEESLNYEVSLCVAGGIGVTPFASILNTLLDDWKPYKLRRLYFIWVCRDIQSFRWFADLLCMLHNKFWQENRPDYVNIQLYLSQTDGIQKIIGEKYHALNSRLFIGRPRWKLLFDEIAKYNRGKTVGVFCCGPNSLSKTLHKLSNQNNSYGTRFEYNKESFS
Sequence of Torsin-1A (Homo sapiens) (O14656 whole entry, looked up): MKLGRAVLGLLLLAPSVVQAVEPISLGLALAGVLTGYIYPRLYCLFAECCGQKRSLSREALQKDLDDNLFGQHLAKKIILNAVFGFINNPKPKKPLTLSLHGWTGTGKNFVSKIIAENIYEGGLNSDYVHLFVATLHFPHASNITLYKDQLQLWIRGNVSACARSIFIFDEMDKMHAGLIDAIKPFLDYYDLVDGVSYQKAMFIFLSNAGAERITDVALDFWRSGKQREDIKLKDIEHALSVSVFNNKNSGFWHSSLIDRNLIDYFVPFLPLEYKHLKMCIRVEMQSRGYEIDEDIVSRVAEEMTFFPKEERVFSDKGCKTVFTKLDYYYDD

Consider `C=CCNC(=O)[C@@H]1[C@H]2C(=O)O[C@H](c3ccccc3)[C@H](c3ccccc3)N2[C@H](c2ccc(O)cc2)[C@@]12C(=O)Nc1ccc(C#CCC(C(=O)OC)C(=O)OC)cc12`, for which the composite z-score was 0.0513 in experiment [1]; 0.138 in experiment [6]; -0.018 in experiment [7]; 0.131 with Torsin-1A (Homo sapiens) [8]; 1.76 in the experiment with Torsin-1A (Homo sapiens) [9]; 0.8 in [10]. Besides, in experiment [12], the composite z-score was -0.0544. Moreover, the z-score is -5.09 (inactive) in experiment [2]; -1.02 (inactive) in experiment [3]; -0.608 (inactive) in [4]; -0.746 (inactive) in experiment [5]; -0.482 (inactive) in [11]; 5.99 (inactive) in experiment [13]. Moreover, the z-score in [14] was 0.792 (inactive); in [15], 2.3 (inactive); in [16] it was 0.319 (inactive); in [17], -0.45; in experiment [18] it was 1.97 (inactive); in experiment [19] it was 0.448 (inactive). Also, the z-score in experiment [20] came out at 1.25.

Consider `COCCCNC(=O)[C@@]1(c2ccc([N+](=O)[O-])cc2)CC(=O)N(CC23CC4CC(CC(C4)C2)C3)[C@@H]1c1ccc(CO)cc1I`, for which the composite z-score in [1] was 0.582; in experiment [6], -0.414; in experiment [7], 0.0906; with Torsin-1A (Homo sapiens) [8], 0.676; in the experiment with Torsin-1A (Homo sapiens) [9] it was 0.0661; in experiment [10], 0.636. Besides, the composite z-score in [12] was found to be 0.082. Besides, the z-score in experiment [2] is -5.26 (inactive); in experiment [3], 0.142 (inactive); in [4] it was -0.825 (inactive); in experiment [5], 0.372 (inactive); in [11], -0.355 (inactive); in [13] it was 24 (active). Also, the z-score in experiment [14] is 8.65 (active); in experiment [15], 2.5 (inactive); in experiment [16], 2.31 (inactive); in [17] it was -0.0623; in experiment [18] it was 2.08 (inactive); in [19], -1.02 (inactive). The compound also came in with a z-score in experiment [20] of -0.233.

For `Cc1ccc(S[C@]2(C(=O)NC(C)C)CC(=O)N(Cc3ccccc3Cl)[C@@H]2c2ccc(CO)cc2)cc1`, the composite z-score in [1] was -0.323; in experiment [6], -1.03; in experiment [7] it was -0.149; in the experiment with Torsin-1A (Homo sapiens) [8] it was -2.93; with Torsin-1A (Homo sapiens) [9], -1.86; in experiment [10], -0.761. The same compound had a composite z-score in [12] of 0.0509. In addition, the z-score in experiment [2] is -2.67 (inactive); in [3] it was -0.141 (inactive); in experiment [4], -0.295 (inactive); in [5], 0.506 (inactive); in [11] it was -1.03 (inactive); in [13], 3.11 (inactive). The z-score in experiment [14] is 0.0285 (inactive); in [15], 1.5 (inactive); in experiment [16], 0.253 (inactive); in experiment [17], -0.026; in experiment [18], -0.984 (inactive); in experiment [19] it was -1.19 (inactive). The z-score in [20] is -0.486.

Turning to `Cc1ccc(C(C)CC(O)C2C=CC3C(=O)N(c4ccccc4)C(=O)C3N2Nc2ccc(C#N)cc2)o1` (stereo not given), the composite z-score is 0.303 in experiment [1]; 1.1 in [6]; 0.027 in experiment [7]; 0.279 with Torsin-1A (Homo sapiens) [8]; 0.443 with Torsin-1A (Homo sapiens) [9]; 0.218 in experiment [10]. The compound also yielded a composite z-score in experiment [12] of 0.198. Moreover, the z-score in experiment [2] was -1.18 (inactive); in experiment [3], -0.194 (inactive); in [4] it was -0.333 (inactive); in experiment [5], -0.306 (inactive); in experiment [11] it was 0.249 (inactive); in experiment [13], 7.4 (inactive). Moreover, the z-score in experiment [14] was 0.478 (inactive); in [15], 0.45 (inactive); in [16], -0.397 (inactive); in experiment [17], 0.729; in experiment [18], -2.43 (inactive); in experiment [19] it was -3.34 (inactive). Also, the z-score in experiment [20] was -2.6.

As to `CO[C@H]1O[C@H](CO)[C@@H](OC(=O)Nc2cccc(F)c2)[C@H](OC(=O)Nc2ccccc2-c2ccccc2)[C@H]1OC(=O)Nc1ccccc1-c1ccccc1`, the composite z-score in experiment [1] is 0.828; in experiment [6], 0.379; in experiment [7], 0.208; with Torsin-1A (Homo sapiens) [8], 0.937; with Torsin-1A (Homo sapiens) [9] it was 0.663; in [10] it was 1.23. Further, the composite z-score in [12] turned out to be 0.302. For the same compound, the z-score in experiment [2] was -5.99 (inactive); in [3] it was 0.0177 (inactive); in experiment [4] it was 0.951 (inactive); in experiment [5] it was -0.986 (inactive); in [11], -0.732 (inactive); in [13], 4.41 (inactive). The z-score is 1.22 (inactive) in experiment [14]; -2.85 (inactive) in experiment [15]; 0.937 (inactive) in [16]; -0.309 in [17]; -5.73 (inactive) in experiment [18]; -1.02 (inactive) in experiment [19]. Further, the z-score in experiment [20] was -1.21.
